High-throughput results from PubChem BioAssay.
Methyltransferases = Primary Screen for Target Class Profiling of Small Molecule Inhibitors of Methyltransferases; 25,000 compounds, 3.9% hits; calls only at 40 µM; purified enzyme, MTase-Glo SAH luminescence; stronger effect = lower value; AID 1745853, 2022; call rule not given here
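Each enzyme was assayed with SAM and its substrate. SAH formation detected by MTase-Glo luminescence; single-point 40 uM screen[…].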
Calls only; i = inactive; + = active, no number. This excerpt belongs to a sample that is enriched for hits.

SMILES | Methyltransferases
CN(C)c1nc2c(c(=O)[nH]1)CCN(Cc1ccsc1)CC2 | i
O=c1cc(N2CCOCC2)oc2c(NCc3ccc(F)cc3)nccc12 | i
Cc1ccc(NS(=O)(=O)c2cc3c(cc2C)n(C)c(=O)n3C)c(Cl)c1 | i
Cc1ccc(NC(=O)N2CCn3cccc3C2C)cc1F (configuration not stated) | i
CN(C)[C@@H]1CCc2[nH]c3ccc(NC(=O)c4ccc(F)cc4)cc3c2C1 | +
COC(=O)c1c(C)cc(OC(=O)c2c(C)cc(OC)cc2OC)cc1O[C@@H]1O[C@H](CO)[C@@H](O)[C@H](O)[C@H]1O | i
CCOC(=O)c1cc2n(n1)CC(C)(C(=O)NC1CCCCC1)N(c1ccc(OCC)cc1)C2=O (configuration not stated) | i
OC1COC(OCC2OC(OCCc3ccccc3)C(O)C(O)C2O)C(O)C1O (configuration not stated) | +
O=C(c1ccnc(-c2ccncc2)c1)N1CCCC1 | i
CN1C(=O)c2cc(C(=O)NCc3ccccc3Cl)nn2CC1(C)C(=O)NCc1ccc(F)cc1 (configuration not stated) | i
COc1ccc(CCO[C@@H]2O[C@H](CO[C@@H]3OC[C@H](O)[C@H](O)[C@H]3O)[C@@H](O)[C@H](O)[C@H]2O)cc1 | +
CN(C)C[C@H]1C[C@@H](CO)CN(C(=O)c2csc(Cc3ccccc3)n2)C1 | i
COc1ccc(CC2(CO)CCNCC2)cc1 | i
C/C=C/c1ccc(O[C@@H]2O[C@H](CO)[C@@H](O)[C@H](O)[C@H]2O)c(OC)c1 | i
CC(C)CCn1c(=O)c2ccccc2n2c(=O)n(Cc3ccccc3)nc12 | i
CN(C)c1ccc(CNC(=O)Cn2ccc3cc(S(=O)(=O)N4CCCCC4)ccc32)cc1 | i
CN(C)CCCN1c2ccccc2Sc2ccc(Cl)cc21 | i
CC1(C(=O)NC2CCCCC2)Cc2ccccc2C(=O)N1CCc1ccccc1 (configuration not stated) | i
COc1ccc(C(=O)N2CCOCCNC(=O)CC2)c(OC)c1 | i
Cc1ccc(NC(=O)c2cc3n(n2)CC(C)(C(=O)NC2CCCCC2)N(C)C3=O)cc1C (configuration not stated) | i
Cc1cc(NC(=O)c2cccc(NC(=O)/C=C/CN(C)C)c2)ccc1Nc1nccc(-c2cccnc2)n1 | +
O=C(Cn1c(=O)oc2cc(S(=O)(=O)N3CCCC3)ccc21)NCCc1ccc(Cl)cc1 | i
c1ccc(CCNc2nc3c(-c4ccccc4)nnn3c3ccccc23)cc1 | i
C=CC(C)(O)CC/C=C(\C)C(=O)O[C@@H]1[C@@H](O)[C@H](OC(C)(C=C)CC/C=C(\C)C(=O)O[C@@H]2O[C@H](CO)[C@@H](O)[C@H](O)[C@H]2O)O[C@H](CO)[C@H]1OC(=O)/C(C)=C/CCC(C)(O)C=C (some centres not stated) | i
COc1cc(NS(=O)(=O)c2cc3c(cc2Cl)n(C)c(=O)n3C)cc(OC)c1 | i
SMILES | Methyltransferases
Cc1cccc(CN2CCCC(C(=O)Nc3cccc(-n4cccn4)c3)C2)n1 (configuration not stated) | i
Cc1nc(C#Cc2ccnc(Cl)c2)c(C)n1-c1ccc(F)cc1 | +
CCCCCC(=O)N1C[C@H](C(=O)NC)[C@H]2c3ccccc3N(CC3CC3)C(=O)[C@]21C | i
O=C(Nc1ccc(F)cc1)c1ccnc2[nH]ccc12 | i
CC(C)(C)CC(C)(C)c1ccc(OCCOCC[N+](C)(C)Cc2ccccc2)cc1 | +
CC(=O)Nc1c2n(c3ccc(F)cc13)CC(C)(C(=O)NC1CCCCC1)N(C1CCCCC1)C2=O (configuration not stated) | i
CCCCNc1ncc(C(=O)NCc2ccc(-n3ccnc3)cc2)c(NC2CCC(O)CC2)n1 (configuration not stated) | +
COc1cccc(N2C(=O)c3cc(-c4ccccc4)nn3CC2(C)C(=O)NCc2ccccc2OC)c1 (configuration not stated) | i
CC(C)CCNC(=O)C1c2c(n(C)c3ccccc23)SCC(=O)N1Cc1ccco1 (configuration not stated) | i
Cc1[nH]nc2ccc(-c3cncc(OC[C@@H](N)Cc4ccccc4)c3)cc12 | +
CCOc1ccccc1CN1C(=O)c2cc3oc(C)cc3n2CC1(C)C(=O)NC1CCCCC1 (configuration not stated) | i
CCCCNc1ncc(-c2ccc(CN3CCOCC3)cn2)c(NC2CCC(O)CC2)n1 (configuration not stated) | i
CCNC(=O)[C@@H]1C[C@H](N)CN1C(=O)C(C)(C)Oc1ccc(C)cc1 | i
CC1(C)C2CC(OC3OC(COC4OCC(O)(CO)C4O)C(O)C(O)C3O)C1(C)CC2O (configuration not stated) | i
CCOC(=O)c1cc2n(n1)CC(C)(C(=O)NC1CCCCC1)N(c1ccc(Cl)cc1)C2=O (configuration not stated) | i
CC(C)=C1CC2C(CCC2(C)O)C(C)(O)CC1=O (configuration not stated) | +
Cc1noc(C)c1-c1cc(-c2ccncc2)cn2cncc12 | i
CC(c1ccccc1)N1C(=O)c2ccc(-c3ccccc3)n2CC1(C)C(=O)NC1CCCCCCC1 (configuration not stated) | i
Cc1ccc(CN2C(=O)c3ccc(-c4ccco4)n3CC2(C)C(=O)NC2CCCCC2)o1 (configuration not stated) | i
COc1nc(C)c(C(=O)NC2CC(c3cc(=O)[nH]c(C)n3)C2)s1 (configuration not stated) | i
CCOc1ccccc1CN1C(=O)c2cc3sc(CC)cc3n2CC1(C)C(=O)NC1CCCCC1 (configuration not stated) | i
CC(C)NC(=O)N[C@H]1CCN(C(=O)c2cnccn2)[C@@H]1C(=O)N[C@@H](CCCNC(=O)c1cnccn1)C(N)=O | i
CC1(C(=O)NC2CCCCCCC2)Cn2c(ccc2-c2ccccc2)C(=O)N1Cc1ccco1 (configuration not stated) | i
COc1ccc(-c2nnc3n(Cc4ccccc4)c(=O)c4ccccc4n23)cc1OC | i
O=C1NCCN1C1CCN(Cc2cccnc2)CC1 | i
c1coc(-c2noc(CN3CCCC3c3nc(-c4ccncc4)no3)n2)c1 (configuration not stated) | i
Cc1ccc(C(C)C)c(O[C@@H]2O[C@H](CO)[C@@H](O)[C@H](O)[C@H]2O)c1 | i
O=C(NCCc1ccccc1)c1ccc2c(=O)[nH]c3c(C(=O)NCC4CCCO4)sc(=S)n3c2c1 (configuration not stated) | +
COc1cccc(-c2ccc(C(=O)N3CCC(NC(=O)N(C)C)CC3)cc2)c1 | i
